According to PubChem BioAssay (EPA / NIEHS):
The source made the active and inactive calls. How the source made its calls: active means hit-call score of the fitted dose curve at least 0.9, where 1 is the maximum; inactive means score below 0.9.

Key:
Settings in all cases: mRNA level, 48 h; actives raise or lower the signal
[1] = read-out: DNA damage-inducible transcript 3 (DDIT3), DDIT3 (gene 1649); experiment: LTEA_HepaRG_DDIT3: Life Technologies and Expression Analysis (LTEA) Assay for DNA damage-inducible transcript 3 (DDIT3) using HepaRG (AID 2283488)
Summary of the method: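 Differentiated human HepaRG cells in serum-free induction medium were exposed in duplicate for 48 h to 8 concentrations (top 100 uM, half-log steps, 0.5% DMSO). DDIT3 mRNA measured by TaqMan qRT-PCR, normalized to ACTB/GAPDH/POLR2A; bidirectional fit versus DMSO.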

[2] = read-out: Pro-epidermal growth factor (Homo sapiens) (UniProt P01133); experiment: LTEA_HepaRG_EGF: Life Technologies and Expression Analysis (LTEA) Assay for Epidermal growth factor (EGF) using HepaRG (AID 2283489)
Summary of the method: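 Concentration-response mRNA assay: HepaRG cells dosed 48 h (max 100 uM, 0.5% DMSO), EGF measured by qRT-PCR and normalized to ACTB/GAPDH/POLR2A.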

[3] = read-out: Early growth response protein 1 (EGR1) transcription factor, EGR1 (gene 1958); experiment: LTEA_HepaRG_EGR1: Life Technologies and Expression Analysis (LTEA) Assay for Early growth response protein 1 (EGR1) transcription factor using HepaRG (AID 2283490)
Summary of the method: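 Differentiated human HepaRG cells in serum-free induction medium were exposed in duplicate for 48 h to eight concentrations (top 100 uM, half-log steps) in 0.5% DMSO. EGR1 mRNA was quantified by qRT-PCR, normalized to ACTB, GAPDH and POLR2A, and fitted bidirectionally versus DMSO.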

[4] = read-out: Ezrin (EZR), EZR (gene 7430); experiment: LTEA_HepaRG_EZR: Life Technologies and Expression Analysis (LTEA) Assay for Ezrin (EZR) using HepaRG (AID 2283491)
Summary of the method: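 Gain or loss of EZR mRNA is scored relative to 0.5% DMSO in human HepaRG cultures treated 48 h with test chemicals in duplicate, eight half-log concentrations from 100 uM.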

[5] = read-out: Cytochrome P450 3A7 (Homo sapiens) (UniProt P24462); experiment: LTEA_HepaRG_CYP3A7: Life Technologies and Expression Analysis (LTEA) Assay for CYP3A7 using HepaRG (AID 2283492)
Summary of the method: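 qRT-PCR of CYP3A7 in HepaRG lysates after 48 h treatment; concentration-response (8 points, max 100 uM) analysed bidirectionally relative to 0.5% DMSO controls.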

CYP3A5 (gene 1577) = experiment: LTEA_HepaRG_CYP3A5: Life Technologies and Expression Analysis (LTEA) Assay for CYP3A5 using HepaRG (AID 2283493)
Summary of the method: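 Differentiated HepaRG cells in serum-free induction medium were dosed 48 h with test chemicals (8-point half-log series, top 100 uM, 0.5% DMSO, duplicate). CYP3A5 mRNA measured by qRT-PCR, normalized to ACTB, GAPDH, POLR2A; bidirectional fit versus DMSO.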

[6] = read-out: Fatty Acid-Binding Protein 1 (FABP1), FABP1 (gene 2168); experiment: LTEA_HepaRG_FABP1: Life Technologies and Expression Analysis (LTEA) Assay for Fatty Acid-Binding Protein 1 (FABP1) using HepaRG (AID 2283494)
Summary of the method: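 Differentiated human HepaRG cells were exposed in duplicate for 48 h in serum-free induction medium to 8-point half-log concentration series topping at 100 uM in 0.5% DMSO. FABP1 mRNA measured by TaqMan qRT-PCR, normalized to ACTB/GAPDH/POLR2A; bidirectional fit versus DMSO.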

[7] = read-out: Cytochrome P450 4A22 (Homo sapiens) (UniProt Q5TCH4); experiment: LTEA_HepaRG_CYP4A22: Life Technologies and Expression Analysis (LTEA) Assay for Cytochrome P450 4A22 (CYP4A22) using HepaRG (AID 2283495)
Summary of the method: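 Concentration-response (8 points, max 100 uM, 0.5% DMSO) in human HepaRG liver cells after 48 h exposure. CYP4A22 mRNA by TaqMan qRT-PCR with housekeeping-gene normalization.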

[8] = read-out: Cytochrome P450 7A1 (Homo sapiens) (UniProt P22680); experiment: LTEA_HepaRG_CYP7A1: Life Technologies and Expression Analysis (LTEA) Assay for Cytochrome P450 7A1 (CYP7A1) using HepaRG (AID 2283496)
Summary of the method: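 Gene expression endpoint in human HepaRG liver cells treated for 48 h with test chemicals (up to 100 uM, 0.5% DMSO). Values come from bidirectional concentration-response fitting versus DMSO.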

[9] = read-out: Glutathione S-Transferase (GSTA2), GSTA2 (gene 2939); experiment: LTEA_HepaRG_GSTA2: Life Technologies and Expression Analysis (LTEA) Assay for Glutathione S-Transferase (GSTA2) using HepaRG (AID 2283497)
Summary of the method: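 Human HepaRG cells, plated 48 h, then exposed in serum-free induction medium for 48 h to eight half-log concentrations up to 100 uM in 0.5% DMSO, duplicate. GSTA2 mRNA by qRT-PCR, normalized to ACTB/GAPDH/POLR2A; bidirectional fit versus DMSO.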

[10] = read-out: Glutamate-cysteine ligase catalytic (GCLC), GCLC (gene 2729); experiment: LTEA_HepaRG_GCLC: Life Technologies and Expression Analysis (LTEA) Assay for Glutamate-cysteine ligase catalytic (GCLC) using HepaRG (AID 2283498)
Summary of the method: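 Differentiated human HepaRG cells, plated 48 h then switched to serum-free induction medium, were exposed in duplicate for 48 h to 8 half-log concentrations topping at 100 uM in 0.5% DMSO. GCLC mRNA was quantified by qRT-PCR against ACTB, GAPDH and POLR2A.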

[11] = read-out: growth arrest and DNA damage 45 (GADD45G), GADD45G (gene 10912); experiment: LTEA_HepaRG_GADD45G: Life Technologies and Expression Analysis (LTEA) Assay for growth arrest and DNA damage 45 (GADD45G) using HepaRG (AID 2283499)
Summary of the method: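 Concentration-response in HepaRG: 48 h dosing, 0.5% DMSO, highest level 100 uM. GADD45G expression by qRT-PCR, normalised to endogenous controls; bidirectional fit to DMSO.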

[12] = read-out: Glutamate-cysteine ligase regulatory (GCLM), GCLM (gene 2730); experiment: LTEA_HepaRG_GCLM: Life Technologies and Expression Analysis (LTEA) Assay for Glutamate-cysteine ligase regulatory (GCLM) using HepaRG (AID 2283500)
Summary of the method: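 Differentiated human HepaRG cells exposed 48 h in serum-free induction medium to 8-point half-log concentrations (top 100 uM, 0.5% DMSO), in duplicate. GCLM mRNA quantified by qRT-PCR, normalized to ACTB, GAPDH, POLR2A; bidirectional fitting versus DMSO.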

[13] = read-out: Glutathione S-transferase M3 (GSTM3), GSTM3 (gene 2947); experiment: LTEA_HepaRG_GSTM3: Life Technologies and Expression Analysis (LTEA) Assay for Glutathione S-transferase M3 (GSTM3) using HepaRG (AID 2283501)
Summary of the method: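 Expression of GSTM3 is determined by qRT-PCR in human liver HepaRG cells treated 48 h with an 8-point half-log range from 100 uM in 0.5% DMSO.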

[14] = read-out: Heat shock 70 kDa protein 1 (HSPA1A), gene 3303; experiment: LTEA_HepaRG_HSPA1A: Life Technologies and Expression Analysis (LTEA) Assay for Heat shock 70 kDa protein 1 (HSPA1A) using HepaRG (AID 2283502)
Summary of the method: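 Differentiated human HepaRG cells in serum-free induction medium were exposed in duplicate for 48 h to eight concentrations (top 100 uM, half-log steps, 0.5% DMSO). HSPA1A mRNA was quantified by qRT-PCR, normalized to ACTB, GAPDH and POLR2A, and fitted bidirectionally against DMSO.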

[15] = read-out: Hypoxia-inducible factor 1-alpha (Homo sapiens) (UniProt Q16665); experiment: LTEA_HepaRG_HIF1A: Life Technologies and Expression Analysis (LTEA) Assay for Hypoxia-inducible factor 1 (HIF1A) Trancription factor using HepaRG (AID 2283503)
Summary of the method: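 HepaRG, 48 h exposure, 8-pt half-log series from 100 uM, 0.5% DMSO vehicle, duplicates. Readout: HIF1A transcript by qRT-PCR (Fluidigm array), housekeeping-normalised. Bidirectional curve fit vs DMSO baseline.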

[16] = read-out: 3-Hydroxy-3-Methylglutaryl-CoA Synthase 2 (HMGCS2), HMGCS2 (gene 3158); experiment: LTEA_HepaRG_HMGCS2: Life Technologies and Expression Analysis (LTEA) Assay for 3-Hydroxy-3-Methylglutaryl-CoA Synthase 2 (HMGCS2) using HepaRG (AID 2283504)
Summary of the method: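 This steatosis marker was read as HMGCS2 mRNA change in HepaRG cells treated 48 h with up to 100 uM chemical. Normalisation used housekeeping genes; activity in either direction was fitted relative to 0.5% DMSO vehicle.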

HGF (gene 3082) = experiment: LTEA_HepaRG_HGF: Life Technologies and Expression Analysis (LTEA) Assay for Hepatocyte Growth Facto (HGF) using HepaRG (AID 2283505)
Summary of the method: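 Using HepaRG monolayers kept in 0.5% DMSO, chemicals were tested in duplicate over eight half-log concentrations from 100 uM for 48 h. Endpoint: HGF mRNA change relative to DMSO, normalized to ACTB/GAPDH/POLR2A.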

[17] = read-out: Insulin Like Growth Factor 1 (IGF1), IGF1 (gene 3479); experiment: LTEA_HepaRG_IGF1: Life Technologies and Expression Analysis (LTEA) Assay for Insulin Like Growth Factor 1 (IGF1) using HepaRG (AID 2283506)
Summary of the method: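 Differentiated human HepaRG cells were dosed for 48 h in serum-free induction medium with 0.5% DMSO, eight half-log concentrations up to 100 uM, in duplicate. IGF1 mRNA was quantified by qRT-PCR normalized to ACTB, GAPDH, POLR2A; bidirectional fitting versus DMSO.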

[18] = read-out: Intercellular Adhesion Molecule 1 (ICAM1), ICAM1 (gene 3383); experiment: LTEA_HepaRG_ICAM1: Life Technologies and Expression Analysis (LTEA) Assay for Intercellular Adhesion Molecule 1 (ICAM1) using HepaRG (AID 2283507)
Summary of the method: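 Using the human liver line HepaRG, compounds are tested in duplicate over 48 h at concentrations up to 100 uM. Expression is determined by TaqMan qRT-PCR, normalized to endogenous controls, and analysed relative to 0.5% DMSO vehicle.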

Measured: AC50

Sequence of Cytochrome P450 3A7 (Homo sapiens) (P24462 whole entry, looked up): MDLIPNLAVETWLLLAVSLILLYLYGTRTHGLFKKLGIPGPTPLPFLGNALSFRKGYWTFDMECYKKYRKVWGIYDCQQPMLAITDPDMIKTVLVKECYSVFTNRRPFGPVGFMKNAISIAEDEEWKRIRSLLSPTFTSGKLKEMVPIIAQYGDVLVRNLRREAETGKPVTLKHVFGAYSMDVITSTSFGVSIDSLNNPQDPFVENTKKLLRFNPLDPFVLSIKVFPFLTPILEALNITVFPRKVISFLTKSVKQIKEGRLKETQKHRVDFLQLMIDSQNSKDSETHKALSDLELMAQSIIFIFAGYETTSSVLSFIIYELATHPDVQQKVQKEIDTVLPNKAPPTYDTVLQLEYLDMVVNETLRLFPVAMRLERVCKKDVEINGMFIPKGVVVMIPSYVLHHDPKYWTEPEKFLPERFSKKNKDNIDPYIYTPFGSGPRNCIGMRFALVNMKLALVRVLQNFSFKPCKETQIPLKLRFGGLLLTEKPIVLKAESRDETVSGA
Sequence of Hypoxia-inducible factor 1-alpha (Homo sapiens) (Q16665 whole entry, looked up): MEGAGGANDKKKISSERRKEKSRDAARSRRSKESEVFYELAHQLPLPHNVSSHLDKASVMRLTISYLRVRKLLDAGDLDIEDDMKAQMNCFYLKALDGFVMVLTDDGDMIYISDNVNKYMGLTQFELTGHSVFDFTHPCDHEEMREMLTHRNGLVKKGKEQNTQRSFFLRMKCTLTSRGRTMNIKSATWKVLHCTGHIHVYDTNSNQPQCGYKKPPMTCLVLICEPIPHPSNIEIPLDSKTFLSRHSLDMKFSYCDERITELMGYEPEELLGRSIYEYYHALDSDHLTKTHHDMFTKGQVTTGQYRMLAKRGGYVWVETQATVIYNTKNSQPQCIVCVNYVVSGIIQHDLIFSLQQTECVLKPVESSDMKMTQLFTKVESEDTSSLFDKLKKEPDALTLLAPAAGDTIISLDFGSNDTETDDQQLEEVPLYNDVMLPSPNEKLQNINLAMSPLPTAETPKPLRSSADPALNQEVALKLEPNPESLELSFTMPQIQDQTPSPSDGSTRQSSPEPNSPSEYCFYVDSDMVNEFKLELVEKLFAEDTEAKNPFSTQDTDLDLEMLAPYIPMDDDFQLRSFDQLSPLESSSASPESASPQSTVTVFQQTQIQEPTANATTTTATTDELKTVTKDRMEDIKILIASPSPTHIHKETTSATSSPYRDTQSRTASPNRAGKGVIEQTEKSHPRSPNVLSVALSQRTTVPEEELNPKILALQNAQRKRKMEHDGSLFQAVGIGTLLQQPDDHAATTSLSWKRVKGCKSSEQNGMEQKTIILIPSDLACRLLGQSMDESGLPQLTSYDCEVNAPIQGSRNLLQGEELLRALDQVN

CCN(CC)CCNc1ccc(CNC=O)c2sc3ccc(OC)cc3c(=O)c12
inactive: [1] | [2] | [12] | [13] | HGF (gene 3082)
active: [3] 88.2 µM | [4] 76.2 µM | [5] 3.36 µM | CYP3A5 (gene 1577) 50 µM | [6] 21.5 µM | [7] 25.7 µM | [8] 21.7 µM | [9] 81.8 µM | [10] 50 µM | [11] 50 µM | [14] 9.92 µM | [15] 75.5 µM | [16] 74.3 µM | [17] 85.6 µM | [18] 62.6 µM

CC(C)(C)CC(C)(C)c1ccc(O)c(-n2nc3ccccc3n2)c1
inactive: [1] | [3] | [4] | [5] | CYP3A5 (gene 1577) | [9] | [10] | [11] | [12] | [13] | [15] | HGF (gene 3082) | [18]
active: [2] 50 µM | [6] 50 µM | [7] 50 µM | [8] 50 µM | [14] 72.7 µM | [16] 50 µM | [17] 50 µM

OCCC(F)(F)C(F)(F)C(F)(F)C(F)(F)C(F)(F)C(F)(F)C(F)(F)C(F)(F)F
inactive: [1] | [2] | [3] | [4] | [5] | CYP3A5 (gene 1577) | [6] | [7] | [8] | [9] | [10] | [11] | [12] | [13] | [14] | [15] | [16] | HGF (gene 3082) | [17] | [18]

Oc1cccc(O)c1
inactive: [1] | [2] | [3] | [4] | [5] | CYP3A5 (gene 1577) | [6] | [7] | [8] | [9] | [10] | [11] | [12] | [13] | [14] | [15] | [16] | HGF (gene 3082) | [17] | [18]

CC#C[C@]1(O)CC[C@H]2[C@@H]3CCC4=CC(=O)CCC4=C3[C@@H](c3ccc(N(C)C)cc3)C[C@@]21C
active: [1] 29.2 µM | [2] 4.48 µM | [3] 8.69 µM | [4] 50 µM | [6] 35.1 µM | [7] 24.2 µM | [8] 43.6 µM | [9] 71.5 µM | [10] 28.4 µM | [11] 40.8 µM | [12] 31.6 µM | [15] 85.5 µM | [16] 75.9 µM | HGF (gene 3082) 85.2 µM | [17] 68.4 µM | [18] 26 µM
inactive: CYP3A5 (gene 1577) | [13] | [14]
